± gives the standard deviation.
test system: MILI (PIWIL2) piRISC loaded with L1MC piRNA (26 nt); assay: pre-steady-state target cleavage rate (min^-1); guide: L1MC piRNA 5'p-UAACUAAAUACUAUGCAAGCUGUAGG; MIWI and MILI are mouse PIWI proteins and EfPiwi is from a freshwater sponge; tags in brackets are library labels; higher = faster piRNA-guided slicing of the target; details: auxiliary factor: 500 nM mouse GTSF1
In short: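 A burst-and-steady-state fit was used to obtain the pre-steady-state cleavage rate. The input data were sequencing reads of uncleaved targets, normalised to depth and to weakly complementary targets, from a […] transcribed, DNA-blocked target RNA library mixed with 1 nM active affinity-purified piRISC holding one synthetic guide, with or without 500 nM GTSF1 partner protein, in HEPES–potassium acetate buffer at 33 °C for 0–8 or 0–960 min. Three trials were pooled and k3 was capped at 0.0001 min^-1.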
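Also: 1 nM active piRISC with 0.1 nM target library at 33 °C single turnover.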

Row | Sequence | pre-steady-state target cleavage rate
1 | UCCUGGAUGUCGAAGCUUAGUAUUUAGUUA | 0.00685 ± 0.0029
2 | UCCUGGAUGUCCUACCAUAGUAUUUAGUAA | 0.021 ± 0.0077
3 | UCCUCCUACAGCUUGCAAUGUAUUUUCAAA | 0.0219 ± 0.0065
4 | UCCUGGAUGUCCAUGCAUUGUAUUUAGUUA | 0.0108 ± 0.0042
5 | UCCUGGAUCAGCUUGCAUACUAUUUAGAUA | 0.0139 ± 0.0058
6 | UCCUGGAUCAGCUUGCAUAGUAAAAAGAAA | 0.0472 ± 0.015
7 | UCCUGGAUGAGCUUGCAUACUAAUUAGUUA | 0.0128 ± 0.0042
8 | UCCUGGAUCAGCUUGCAUUGUAUUUUCAAA | 0.00931 ± 0.0046
9 | UCCUGGUACAGCUUGCAAAGUAUUUACUUA | 0.0515 ± 0.015
10 | UCCUGGAUCAGCUUGCAUAGUUUUUUCAAA | 0.00833 ± 0.0048
11 | UCCUGGAUGAGCUUGCAUAGUAUUUUGAAA | 0.0223 ± 0.0096
12 | UCCUGGAUGUCGAAGCAUAGUAUUAAGUUA | 0.034 ± 0.0088
13 | UCCUGGAUGUCCUUGCAUAGUAAUUUGUUA | 0.0222 ± 0.0085
14 | UCCUGGAACAGCUUGCAUACUAUUUAGAAA | 0.0271 ± 0.011
15 | UCCUGGUACAGCUUGCAUAGUAUUUGUUA | 0.0839 ± 0.022
16 | UCCUGCUACAGCUUGCAUUCUAUUUAGUAA | 0.0252 ± 0.0088

Row | Sequence | pre-steady-state target cleavage rate
17 | UCCUGGAUGAGCUUGCAUAGUUUUUAGUAA | 0.0181 ± 0.0068
18 | UCCUGGAUCAGCUUGCAUUGAAUUUAGUUA | 0.0248 ± 0.0084
19 | UCCUGGAUCAGCUUGCAUAGUAUAAUCAAA | 0.0782 ± 0.019
20 | UCCUGGAUGAGCUUGCAUAGUAAAAAGUUA | 0.0673 ± 0.016
21 | UCCUGGAACACGUUGCAUAGUAUUUAGAAA | 0.187 ± 0.034
22 | UCCUGGAUGUCGUUGCAUAGUAUAAUGUUA | 0.0201 ± 0.011
23 | UCCUGGAACAGCUUGGUAAGUAUUUAGAAA | 0.0429 ± 0.015
24 | UCCUGGAUGAGCUAGCAUAGUAUUUACAAA | 0.0471 ± 0.015
25 | UCCUGGAACAGCUUGCAUAGUUUUUACAAA | 0.00599 ± 0.0038
26 | UCCUGGAUCAGCUUCGUUAGUAUUUAGUAA | 0.02 ± 0.0056
27 | UCCUGGAUCAGCUUGCAUAGUUAAAUCAAA [g10:g22:cont:t1A] | 0.00426 ± 0.0036
28 | UCCUGGAUGUCCUUGCAUACUAUUUACUUA | 0.0119 ± 0.0046
29 | UCCUGGAUGACCUUGCAUAGUAUUUAGUAA | 0.152 ± 0.019
30 | UCCUGGAUCACCUUGCAUAGUAUUUUCAAA | 0.0586 ± 0.021
31 | UCCUGGAUCAGCUACCAUAGUAUUUAGAAA | 0.024 ± 0.0091

same assay, conditions: auxiliary factor: none (no GTSF1)

Row | Sequence | pre-steady-state target cleavage rate
32 | UCCUGGAUGUCGAACGAUAGUAUUUAUGUUA | < 0.0001
33 | UCCUGGAUGUCGAACGUUAGAUUUUAGUUA | < 0.0001
34 | UCCUGGAUGUCGAACGAUAGUUUUAAGUUA | < 0.0001
35 | UCCUGGAUGUCGAACCAUAGUAUUAUGUUA | < 0.0001
36 | UCCUGGAUGUGCUUGCAUAGAUAUUUAGUUA | 0.00495 ± 0.0023
37 | UCCUGGAUGUCGUUCCAAAGUAUUUAGUUA | < 0.0001
38 | UCCUGGAUGUCGAACCAAAGUAUUUAGAUA | < 0.0001
39 | UCCUGGAUGUCGAACGAUGAGUAUUUAGUUA | < 0.0001
40 | UCCUGGAUGUCGAUGAUAGUAUUUAGUUA | < 0.0001

From the supplement of paper PMC10338343
